This is an account of results in ChEMBL document CHEMBL3988442, “University of Dundee, Small-Polar-MMV Screening Library” (2021).

SMILES strings stand for the structures. For some of these results: Entries with a potency or affinity are not part of this list.

Holding throughout (set-up): scale not given: direction of the effect not stated beside the values
Assay [1] concerns the target Protein translocase subunit SecA (Escherichia coli (strain K12)) (UniProt P10408). The assay can be described thus: Assay to Identify E. coli SecA ATPase Inhibitors. The assay is classed as functional. The conditions noted are these: 30 µM.
Assay [2] has as its target T1, Ubiquitin-activating enzyme e1, putative (Leishmania donovani (strain BPK282A1)) (UniProt E9BSI1).
T1 sequence (whole entry): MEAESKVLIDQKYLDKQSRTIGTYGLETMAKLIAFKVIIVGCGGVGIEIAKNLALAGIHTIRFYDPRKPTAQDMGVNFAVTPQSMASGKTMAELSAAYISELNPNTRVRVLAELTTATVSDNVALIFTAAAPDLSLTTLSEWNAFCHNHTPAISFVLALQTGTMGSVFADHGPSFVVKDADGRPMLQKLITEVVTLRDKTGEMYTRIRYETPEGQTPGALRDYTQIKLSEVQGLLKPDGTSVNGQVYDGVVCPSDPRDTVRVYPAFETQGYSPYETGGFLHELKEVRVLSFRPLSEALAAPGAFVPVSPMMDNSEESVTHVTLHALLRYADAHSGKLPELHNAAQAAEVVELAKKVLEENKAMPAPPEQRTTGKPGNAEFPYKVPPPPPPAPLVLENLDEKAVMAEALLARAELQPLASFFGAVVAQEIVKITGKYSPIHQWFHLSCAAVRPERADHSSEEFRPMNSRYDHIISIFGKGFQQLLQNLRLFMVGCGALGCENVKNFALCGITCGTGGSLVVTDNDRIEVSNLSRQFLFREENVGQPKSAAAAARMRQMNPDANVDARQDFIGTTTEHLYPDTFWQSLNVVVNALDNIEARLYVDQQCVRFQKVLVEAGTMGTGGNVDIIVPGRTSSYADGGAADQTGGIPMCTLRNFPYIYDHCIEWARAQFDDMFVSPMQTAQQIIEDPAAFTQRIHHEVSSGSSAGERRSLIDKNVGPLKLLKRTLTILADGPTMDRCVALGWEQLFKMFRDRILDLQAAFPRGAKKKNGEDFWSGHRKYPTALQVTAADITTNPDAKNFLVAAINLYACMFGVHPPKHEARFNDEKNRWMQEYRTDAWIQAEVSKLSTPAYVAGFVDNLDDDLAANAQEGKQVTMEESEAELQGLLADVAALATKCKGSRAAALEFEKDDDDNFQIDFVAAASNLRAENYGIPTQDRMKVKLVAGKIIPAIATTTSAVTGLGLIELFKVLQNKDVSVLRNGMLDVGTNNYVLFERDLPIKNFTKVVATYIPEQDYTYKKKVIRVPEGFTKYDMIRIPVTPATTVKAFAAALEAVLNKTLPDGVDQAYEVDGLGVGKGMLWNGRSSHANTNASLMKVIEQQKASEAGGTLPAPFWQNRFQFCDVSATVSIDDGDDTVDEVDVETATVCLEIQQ
The experiment in a line: Leishmania donovani Ubiquitin Activating Enzyme (LdE1). It counts as functional. The conditions noted are these: 30 µM.

The target of assay [3] is T2, Aspartate--tRNA(Asp/Asn) ligase (Mycobacterium tuberculosis (strain ATCC 25618 / H37Rv)) (UniProt P9WFW3). Also: in the data most compounds retested in dose-response had high values.
T2 sequence (whole entry): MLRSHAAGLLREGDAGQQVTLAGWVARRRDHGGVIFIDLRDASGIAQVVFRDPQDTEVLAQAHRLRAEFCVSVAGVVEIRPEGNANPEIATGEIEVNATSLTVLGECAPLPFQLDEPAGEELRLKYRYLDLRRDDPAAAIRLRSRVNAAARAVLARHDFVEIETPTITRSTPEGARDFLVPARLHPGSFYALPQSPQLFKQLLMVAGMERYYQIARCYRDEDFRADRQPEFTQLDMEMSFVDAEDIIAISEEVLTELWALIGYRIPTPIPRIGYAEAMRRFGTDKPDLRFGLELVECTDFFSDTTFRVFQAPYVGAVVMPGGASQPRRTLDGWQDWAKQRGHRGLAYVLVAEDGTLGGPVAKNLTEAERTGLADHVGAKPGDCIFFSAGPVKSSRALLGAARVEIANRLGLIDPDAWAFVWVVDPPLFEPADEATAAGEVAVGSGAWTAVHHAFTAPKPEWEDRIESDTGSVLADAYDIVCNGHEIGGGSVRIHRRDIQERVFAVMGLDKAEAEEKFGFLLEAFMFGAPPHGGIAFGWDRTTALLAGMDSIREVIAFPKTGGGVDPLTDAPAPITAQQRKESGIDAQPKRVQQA
The assay can be described thus: Assay for Asp RNA synthetase-1 from Mycobacterium tuberculosis. The assay is classed as functional. The conditions noted are these: 30 µM.

For assay [4], the target named is Sialic acid-binding Ig-like lectin 9 (Homo sapiens) (UniProt Q9Y336). The experiment in a line: Hs-Siglec9 ALPHAscreen SOP 20170721. The conditions noted are these: 10 µM.
Sequence of Sialic acid-binding Ig-like lectin 9 (Homo sapiens) (Q9Y336 whole entry): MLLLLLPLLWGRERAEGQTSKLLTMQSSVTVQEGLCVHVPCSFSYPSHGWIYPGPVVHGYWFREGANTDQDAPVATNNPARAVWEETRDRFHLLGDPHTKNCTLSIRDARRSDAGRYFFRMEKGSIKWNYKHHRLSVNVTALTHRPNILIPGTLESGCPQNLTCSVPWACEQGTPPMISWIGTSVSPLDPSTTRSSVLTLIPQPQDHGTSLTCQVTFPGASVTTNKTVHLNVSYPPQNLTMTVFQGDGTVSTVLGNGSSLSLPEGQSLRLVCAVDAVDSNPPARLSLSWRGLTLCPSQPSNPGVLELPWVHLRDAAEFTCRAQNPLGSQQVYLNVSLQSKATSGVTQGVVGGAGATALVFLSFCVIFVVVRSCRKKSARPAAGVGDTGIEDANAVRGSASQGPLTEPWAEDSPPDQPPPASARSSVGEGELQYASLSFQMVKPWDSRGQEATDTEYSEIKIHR
The subject of a further assay is Trypanosoma cruzi. The assay can be described thus: Trypanosoma cruzi phosphomannomutase and mannose-1-phosphate guanylyltransferase assay. The assay is classed as functional. The conditions noted are these: 10 µM.
For assay [5], the target named is T3, Arginase-2, mitochondrial (Homo sapiens) (UniProt P78540).
T3 sequence (whole entry): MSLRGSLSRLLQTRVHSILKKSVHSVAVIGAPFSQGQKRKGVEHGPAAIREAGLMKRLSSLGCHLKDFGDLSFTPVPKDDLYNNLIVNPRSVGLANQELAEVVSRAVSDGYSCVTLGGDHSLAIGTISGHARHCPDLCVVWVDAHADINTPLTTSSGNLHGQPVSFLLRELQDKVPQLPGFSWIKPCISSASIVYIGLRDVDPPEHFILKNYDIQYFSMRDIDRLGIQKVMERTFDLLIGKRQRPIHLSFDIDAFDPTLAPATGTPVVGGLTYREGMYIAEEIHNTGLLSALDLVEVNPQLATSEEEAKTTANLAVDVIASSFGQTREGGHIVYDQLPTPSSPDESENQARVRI
The experiment in a line: in vitro enzyme assay to detect the production of urea directly proportional to the activity of Arginase II. Also: in the data most compounds retested in dose-response had high values. The assay is classed as functional. The conditions noted are these: 33.3 µM.

The target in assay [6] is T4, Proteasome subunit beta (Trypanosoma cruzi) (UniProt O96673).
T4 sequence (whole entry): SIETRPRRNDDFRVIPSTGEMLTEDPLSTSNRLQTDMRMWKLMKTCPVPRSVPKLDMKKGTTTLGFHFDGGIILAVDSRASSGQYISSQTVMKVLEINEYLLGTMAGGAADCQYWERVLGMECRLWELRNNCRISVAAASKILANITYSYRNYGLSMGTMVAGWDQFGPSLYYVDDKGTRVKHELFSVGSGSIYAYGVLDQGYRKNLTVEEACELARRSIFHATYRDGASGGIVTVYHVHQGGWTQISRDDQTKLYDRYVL
The assay can be described thus: Trypanosoma cruzi proteasome chymotrypsin-like activity (TcProtChymo) assay. Also: in the data most compounds retested in dose-response had high values. The assay is classed as functional. The conditions noted are these: 9.37 µM.

For another assay, the species on record is Homo sapiens. The assay can be described thus: To identify inhibition of the IFN signalling (Jak-Stat) pathway via expression of an eGFP reporter gene under the control of an IFN-stimulated response element (ISRE) containing MxA promoter. The conditions noted are these: 30 µM. It counts as functional.
In assay [7] the target is Shiga toxin 2 (Escherichia coli O157:H7) (UniProt P09385+P09386). The experiment in a line: E. coli 0.157:H7 Shiga Toxin SOP - stx2 screening assay. The assay is classed as functional. The conditions noted are these: 30 µM.
The target in assay [8] is T5, Tyrosyl-tRNA synthetase, putative (Trypanosoma cruzi (strain CL Brener)) (UniProt Q4DSP6).
T5 sequence (whole entry): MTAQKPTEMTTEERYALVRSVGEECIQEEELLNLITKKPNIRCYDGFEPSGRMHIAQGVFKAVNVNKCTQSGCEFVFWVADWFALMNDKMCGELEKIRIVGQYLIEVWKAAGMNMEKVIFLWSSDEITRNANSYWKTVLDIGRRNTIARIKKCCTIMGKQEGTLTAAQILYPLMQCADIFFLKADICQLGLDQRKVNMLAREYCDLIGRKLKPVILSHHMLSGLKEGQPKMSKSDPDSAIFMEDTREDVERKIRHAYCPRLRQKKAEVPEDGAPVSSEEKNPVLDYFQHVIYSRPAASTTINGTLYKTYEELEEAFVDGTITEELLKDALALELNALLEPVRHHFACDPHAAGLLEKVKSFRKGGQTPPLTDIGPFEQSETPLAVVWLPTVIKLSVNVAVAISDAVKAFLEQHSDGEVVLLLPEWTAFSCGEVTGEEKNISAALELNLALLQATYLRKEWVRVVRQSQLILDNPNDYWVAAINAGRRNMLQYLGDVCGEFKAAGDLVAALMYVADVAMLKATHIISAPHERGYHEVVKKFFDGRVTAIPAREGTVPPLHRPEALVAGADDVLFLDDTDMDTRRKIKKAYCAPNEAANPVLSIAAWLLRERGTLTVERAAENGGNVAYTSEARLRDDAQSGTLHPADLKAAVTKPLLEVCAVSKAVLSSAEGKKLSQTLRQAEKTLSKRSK
The experiment in a line: Trypanosoma cruzi tyrosyl tRNA synthetase (TcYRS) _High Tyrosine SOP. Also: in the data most compounds retested in dose-response had high values. It counts as functional. The conditions noted are these: 30 µM.

The target of assay [9] is T5, Tyrosyl-tRNA synthetase, putative (Trypanosoma cruzi (strain CL Brener)). The assay can be described thus: Trypanosoma cruzi tyrosyl tRNA synthetase (TcYRS) SOP. The assay is classed as functional. The conditions noted are these: 30 µM.
In assay [10] the target is Chromo domain-containing protein 1 (Saccharomyces cerevisiae (strain ATCC 204508 / S288c) (Baker's yeast)) (UniProt P32657). The assay can be described thus: ScCHD-1 Enzyme Inhibition Assay. Also: in the data most compounds retested in dose-response had high values. The conditions noted are these: 30 µM. It counts as functional.
Sequence of Chromo domain-containing protein 1 (Saccharomyces cerevisiae (strain ATCC 204508 / S288c) (Baker's yeast)) (P32657 whole entry, the tested form may be a part): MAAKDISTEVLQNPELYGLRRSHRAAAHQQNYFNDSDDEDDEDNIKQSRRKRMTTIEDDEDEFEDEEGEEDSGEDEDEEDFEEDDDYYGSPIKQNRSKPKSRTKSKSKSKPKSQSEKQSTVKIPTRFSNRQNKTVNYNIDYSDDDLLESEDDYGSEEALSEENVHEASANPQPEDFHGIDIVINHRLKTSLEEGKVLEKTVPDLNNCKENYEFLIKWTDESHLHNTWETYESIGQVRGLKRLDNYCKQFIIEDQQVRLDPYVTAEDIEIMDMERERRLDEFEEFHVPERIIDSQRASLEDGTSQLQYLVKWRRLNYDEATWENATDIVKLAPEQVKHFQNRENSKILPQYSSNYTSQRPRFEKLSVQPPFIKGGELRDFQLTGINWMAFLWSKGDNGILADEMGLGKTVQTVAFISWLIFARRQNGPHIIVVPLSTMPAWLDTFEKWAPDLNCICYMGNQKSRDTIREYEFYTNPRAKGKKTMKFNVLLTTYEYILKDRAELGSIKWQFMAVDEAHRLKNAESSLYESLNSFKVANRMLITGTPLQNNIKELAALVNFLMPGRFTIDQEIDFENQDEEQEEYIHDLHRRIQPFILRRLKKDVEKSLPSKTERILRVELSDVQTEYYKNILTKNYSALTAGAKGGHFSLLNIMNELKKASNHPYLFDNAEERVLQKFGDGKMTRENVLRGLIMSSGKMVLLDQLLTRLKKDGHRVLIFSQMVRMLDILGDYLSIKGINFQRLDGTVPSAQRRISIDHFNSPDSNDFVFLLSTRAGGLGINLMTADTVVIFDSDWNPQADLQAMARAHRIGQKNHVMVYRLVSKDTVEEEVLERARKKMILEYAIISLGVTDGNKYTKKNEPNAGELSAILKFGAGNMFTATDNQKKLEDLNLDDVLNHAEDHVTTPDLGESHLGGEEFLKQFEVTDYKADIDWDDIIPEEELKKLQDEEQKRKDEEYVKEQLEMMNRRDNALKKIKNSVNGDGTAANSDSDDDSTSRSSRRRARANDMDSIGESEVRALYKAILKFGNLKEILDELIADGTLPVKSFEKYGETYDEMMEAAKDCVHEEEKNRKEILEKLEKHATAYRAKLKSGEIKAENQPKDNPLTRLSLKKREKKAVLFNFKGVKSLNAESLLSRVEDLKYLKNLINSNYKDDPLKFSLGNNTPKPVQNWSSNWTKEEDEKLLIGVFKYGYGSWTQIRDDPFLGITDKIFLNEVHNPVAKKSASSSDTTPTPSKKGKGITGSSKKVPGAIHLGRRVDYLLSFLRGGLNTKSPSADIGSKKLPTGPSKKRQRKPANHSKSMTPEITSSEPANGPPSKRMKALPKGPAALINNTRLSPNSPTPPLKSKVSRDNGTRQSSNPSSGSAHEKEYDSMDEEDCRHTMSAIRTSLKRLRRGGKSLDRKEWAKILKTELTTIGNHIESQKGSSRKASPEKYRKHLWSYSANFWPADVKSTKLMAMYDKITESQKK

Sequence of Protein translocase subunit SecA (Escherichia coli (strain K12)) (P10408 whole entry): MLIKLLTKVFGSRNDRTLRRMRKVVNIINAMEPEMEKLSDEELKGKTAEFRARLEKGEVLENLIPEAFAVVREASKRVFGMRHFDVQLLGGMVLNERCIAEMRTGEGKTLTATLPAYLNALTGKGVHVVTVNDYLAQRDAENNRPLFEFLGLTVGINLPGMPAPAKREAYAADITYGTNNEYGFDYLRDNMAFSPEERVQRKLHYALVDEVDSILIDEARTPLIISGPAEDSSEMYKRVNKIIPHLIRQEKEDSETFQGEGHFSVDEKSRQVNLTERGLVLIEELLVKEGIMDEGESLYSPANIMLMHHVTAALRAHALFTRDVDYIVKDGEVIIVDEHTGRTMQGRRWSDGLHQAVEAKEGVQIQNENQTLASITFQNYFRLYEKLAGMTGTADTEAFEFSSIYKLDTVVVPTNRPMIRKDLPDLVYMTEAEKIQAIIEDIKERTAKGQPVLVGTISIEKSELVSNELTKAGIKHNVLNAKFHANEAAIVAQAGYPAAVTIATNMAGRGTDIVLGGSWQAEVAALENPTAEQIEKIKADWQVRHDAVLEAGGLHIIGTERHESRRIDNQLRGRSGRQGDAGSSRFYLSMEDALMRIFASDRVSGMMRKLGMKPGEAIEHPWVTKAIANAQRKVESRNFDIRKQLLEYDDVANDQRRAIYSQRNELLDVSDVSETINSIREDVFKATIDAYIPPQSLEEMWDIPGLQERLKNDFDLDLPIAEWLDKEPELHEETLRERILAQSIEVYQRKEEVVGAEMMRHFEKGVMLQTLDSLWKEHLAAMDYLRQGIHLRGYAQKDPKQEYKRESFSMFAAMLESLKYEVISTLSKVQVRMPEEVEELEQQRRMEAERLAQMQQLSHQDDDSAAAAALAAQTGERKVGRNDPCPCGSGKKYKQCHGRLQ

As for `NC[C@H]1[C@H]2CN(Cc3ccccc3)C[C@@H]12`, the Percent Effect in [1] was -1.98%; in assay [2], 19.5%; in [3], -0.091%; in [4], 2.06%; in the assay on Trypanosoma cruzi, -0.938%; in assay [5], 1.83%. The Percent Effect in assay [6] is 7.81%; in the assay listed under Homo sapiens, 31%; in assay [7] it was -5.17%; in assay [8] it was 4.83%; in [9], 15%; in assay [10], -6.97%.
In the case of `COCC1CC2(CCN(Cc3ccccn3)CC2)CN1C(C)C` (stereo unspecified), the Percent Effect is -6.44% in assay [1]; 6.49% in assay [2]; 4.1% in assay [3]; 6.75% in [4]; 7.11% in the assay with Trypanosoma cruzi; -8.1% in assay [5]. Further, the Percent Effect in assay [6] is 7.5%; in the assay filed under Homo sapiens it was 2.62%; in [7], -1.31%; in [8], 3.68%; in assay [9], 12.8%; in assay [10], 2.02%.
Regarding `COc1ccc(C(=O)C2CCCN(Cc3ccncc3)C2)c(OC)c1` (stereo unspecified), the Percent Effect in [1] is -6.33%; in assay [2], 5.41%; in [3], -0.276%; in assay [4], 12.6%; with Trypanosoma cruzi, 5.33%; in assay [5] it was 15%. The Percent Effect in assay [6] stood at 5.31%; in the assay filed under Homo sapiens, 10.7%; in assay [7] it was 11%; in assay [8], 5.85%; in assay [9] it was 12.2%; in assay [10], 83.7%.
Turning to `O=C(Nc1cccnc1)[C@@H]1C[C@H]2OCC[C@H]2N(Cc2ccsc2)C1`, the Percent Effect was -6.23% in [1]; 9.09% in [2]; -1.88% in assay [3]; 6.98% in assay [4]; 0.487% in the assay with Trypanosoma cruzi; -0.81% in [5]. Moreover, the Percent Effect was 13.7% in assay [6]; 0.767% in the assay filed under Homo sapiens; -6.35% in assay [7]; 4.74% in assay [8]; 10.3% in assay [9]; -2.28% in assay [10].
As to `COC(=O)CCN1CCCC1c1cccc2c1OCCO2` (stereo unspecified), the Percent Effect in [3] was -1.34%.
As for `CC(C)c1nccc([C@H]2C[C@@H]3CCN(Cc4ccoc4)C[C@H]3O2)n1`, the Percent Effect is -3.97% in assay [1]; -6.49% in [2]; -4.77% in [3]; -2.81% in assay [4]; 6.13% with Trypanosoma cruzi; -6.48% in assay [5]. The Percent Effect in assay [6] was 16.7%; in the assay filed under Homo sapiens, -14.2%; in [7], 3.27%; in assay [8], 5.79%; in assay [9] it was 0%; in assay [10], -1.73%.
